An excerpt weighted towards active compounds, which were near 0.95% of everything screened.
Rhodamine autofl: qHTS Assay for Spectroscopic Profiling in Rhodamine Spectral Region; AID 594, 2007; actives 0.05% (n = 59,000); Rhodamine-region fluorescence, 547/598 nm, Tris buffer; stronger effect = higher value; max dye-equivalent concentration, M; in the data active means max dye-equivalent concentration above about 11 nM; inconclusive means between about 1.1 nM and that limit
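qHTS spectral profiling of compounds without any target or enzyme present, in pH 8.0 Tris buffer; plates were read after a 15-minute room-temperature incubation using the rhodamine-region filter set.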
A488 autofl: qHTS Assay for Spectroscopic Profiling in A488 Spectral Region; AID 591, 2007; compound autofluorescence, A488 spectral region, dye equivalency; Compound Type: qHTS ECL - MLSMR; max dye equivalency, M; actives 0.1% (n = 59,000)
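Intrinsic compound fluorescence is measured in 100 mM Tris buffer at pH 8.0 following 15 min incubation at room temperature. Intensities at 480 nm excitation/540 nm emission are calibrated to an on-plate A488 concentration series, giving dye-equivalent concentrations.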
Fluorescein fluor: qHTS Assay for Spectroscopic Profiling in Fluorescein Spectral Region. Compound autofluorescence, 480/540 nm, fluorescein-equivalent; stronger effect = higher value. max fluorescein-equivalent concentration, M. actives 0.91% (n = 59,000). AID 593, 2007; in the data active means max fluorescein-equivalent concentration above about 10 nM; inconclusive means between about 1.1 nM and that limit
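Compounds were pin-transferred into 100 mM Tris buffer, pH 8.0, and incubated 15 min at room temperature. Fluorescence was read at 480 nm excitation/540 nm emission. Signals were normalized to an on-plate six-point fluorescein standard curve as dye-equivalent concentration.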
A647 fluor: qHTS Assay for Spectroscopic Profiling in A647 Spectral Region; Compound fluorescence, A647 channel (570/671 nm), Tris buffer; max dye-equivalent concentration, M; 59,000 tested, under 10 active;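 further: values scaled relative to a standard on each plate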
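Fluorescence read (570 nm ex, 671 nm em) after 15 min RT incubation of compounds in 100 mM Tris buffer, pH 8.0; values expressed as dye-equivalent concentration against a six-point A647 standard series on each plate.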
Resorufin fluor: qHTS Assay for Spectroscopic Profiling in Resorufin Spectral Region | Compound fluorescence, resorufin region 547/598 nm, buffer; stronger effect = higher value | max dye-equivalent concentration, M | actives 0.04% (n = 59,000) | AID 588, 2007
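Compounds in 100 mM Tris, pH 8.0, incubated 15 min at room temperature, then fluorescence read at 547 nm excitation/598 nm emission. Signal converted to dye-equivalent concentration via an on-plate six-point resorufin standard curve, per compound concentration.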
Texas Red fluor: qHTS Assay for Spectroscopic Profiling in Texas Red Spectral Region. AID 587, 2007. max dye-equivalent concentration, M. Compound fluorescence, Texas Red channel, 547/618 nm; stronger effect = higher value. actives 0.06% (n = 59,000); in the data active means max dye-equivalent concentration above about 10 nM; inconclusive means between about 1.1 nM and that limit
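Fluorescence at ex 547/em 618 nm, normalized against an on-plate Texas Red standard series to give dye-equivalent concentration per compound concentration. Buffer 100 mM Tris, pH 8.0; 15 min RT incubation before CCD imaging.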
An asterisk follows results filed as active; ! = not confirmed by another sample. Unless noted, how the calls were made is not given here.

What do the screens show for `O=c1[nH]c(=O)n(CCC2=CCCCC2)c(O)c1C=NCCN1CCNCC1`?
Rhodamine autofl: inactive; A488 autofl: inactive; Fluorescein fluor: inactive; A647 fluor: 1.7e-08; Resorufin fluor: inactive; Texas Red fluor: inactive

How did CN(C)c1ccc(N=Cc2c(O)n(CCC3=CCCCC3)c(=O)[nH]c2=O)cc1 do in these assays?
Rhodamine autofl: inactive; A488 autofl: inactive; Fluorescein fluor: 1.4e-08M*; A647 fluor: 1e-09; Resorufin fluor: inactive; Texas Red fluor: inconclusive

Results for O=c1[nH]c(=O)n(-c2ccc(F)cc2)c(O)c1C=Nc1ccccc1N1CCCC1 ?
Rhodamine autofl: inactive; A488 autofl: inconclusive; Fluorescein fluor: 4e-08M*; A647 fluor: 1.5e-08; Resorufin fluor: inactive; Texas Red fluor: inactive

How did CC(C)C[C@H]1C(=O)N2CCC[C@@H]2[C@]2(O)O[C@](NC(=O)[C@H]3C=C4c5cccc6[nH]cc(c56)C[C@H]4N(C)C3)(C(C)C)C(=O)N12 do in these assays?
Rhodamine autofl: inactive; A488 autofl: inactive; Fluorescein fluor: 1.3e-08M*; A647 fluor: 1e-09; Resorufin fluor: inactive; Texas Red fluor: inactive

Results for CC(=O)[C@@H]1CC[C@@H]2[C@H]3CC[C@H]4C[C@@H](O)CC[C@]4(C)[C@@H]3C(=O)C[C@]21C ?
Rhodamine autofl: inactive; A488 autofl: inactive; Fluorescein fluor: inconclusive; A647 fluor: 4.8e-08; Resorufin fluor: inactive; Texas Red fluor: inactive

How did Cc1c2ccncc2c(C)c2c1[nH]c1ccccc12 do in these assays?
Rhodamine autofl: inactive; A488 autofl: inactive; Fluorescein fluor: 1.1e-08M*!; A647 fluor: 3.7e-09; Resorufin fluor: inactive; Texas Red fluor: inactive

How did COc1ccc2c3c([nH]c2c1)C(C)=NCC3 do in these assays?
Rhodamine autofl: inactive; A488 autofl: inactive; Fluorescein fluor: inconclusive; A647 fluor: 1e-09; Resorufin fluor: inactive; Texas Red fluor: inactive

Results for CCOC(=O)c1c(N)n(CCN2CCCCC2)c2nc3ccccc3nc12 ?
Rhodamine autofl: inactive; A488 autofl: inactive; Fluorescein fluor: inactive; A647 fluor: 1e-09; Resorufin fluor: inactive; Texas Red fluor: inactive

What do the screens show for `C[C@@H]1[C@H]2C=C[C@@H]1[C@@H](c1c3ccc(=O)c(O)c-3oc3c(O)c(O)ccc13)[C@@H]2C(=O)O`?
Rhodamine autofl: inactive; A488 autofl: inactive; Fluorescein fluor: inconclusive; A647 fluor: 5.1e-08; Resorufin fluor: inactive; Texas Red fluor: inactive

How did O=C(CCCN1CCC2(CC1)C(=O)N(CCc1ccc(N=C=S)cc1)CN2c1ccccc1)c1ccc(F)cc1 do in these assays?
Rhodamine autofl: inactive; A488 autofl: inactive; Fluorescein fluor: inconclusive; A647 fluor: 6e-08; Resorufin fluor: inactive; Texas Red fluor: inactive

How did COc1cc2ccccc2c2cc([N+](=O)[O-])oc12 do in these assays?
Rhodamine autofl: inactive; A488 autofl: inconclusive; Fluorescein fluor: 4e-08M*; A647 fluor: 1e-09; Resorufin fluor: inactive; Texas Red fluor: inactive

How did COCCNC(=O)c1c(NC(=O)c2ccco2)n(Cc2ccccc2)c2nc3ccccc3nc12 do in these assays?
Rhodamine autofl: inactive; A488 autofl: inactive; Fluorescein fluor: 1.1e-08M*; A647 fluor: 1.9e-09; Resorufin fluor: inactive; Texas Red fluor: inactive

Results for CN1C[C@@H](CNC(=O)OCc2ccccc2)C[C@H]2c3cccc4c3c(cn4C)C[C@@H]21 ?
Rhodamine autofl: inactive; A488 autofl: inconclusive; Fluorescein fluor: 3.9e-08M*; A647 fluor: 1e-09; Resorufin fluor: inactive; Texas Red fluor: inactive

Results for CCN(CC)C(=O)N[C@@H]1C[C@H]2c3cccc4[nH]cc(c34)C[C@@H]2N(C)C1 ?
Rhodamine autofl: inactive; A488 autofl: inactive; Fluorescein fluor: inconclusive; A647 fluor: 1.1e-08; Resorufin fluor: inactive; Texas Red fluor: inactive

What do the screens show for `CC(C)[C@@]1(NC(=O)[C@@H]2C[C@@H]3c4cccc5[nH]cc(c45)C[C@H]3N(C)C2)O[C@@]2(O)[C@@H]3CCCN3C(=O)[C@H](Cc3ccccc3)N2C1=O`?
Rhodamine autofl: inactive; A488 autofl: inactive; Fluorescein fluor: inconclusive; A647 fluor: 1e-09; Resorufin fluor: inactive; Texas Red fluor: inactive

Results for CC(C)n1cc2c3c(cccc31)[C@@H]1C[C@H](C(=O)O[C@@H](C)[C@H](C)O)CN(C)[C@H]1C2 ?
Rhodamine autofl: inactive; A488 autofl: inactive; Fluorescein fluor: 1.1e-08M*; A647 fluor: 1e-09; Resorufin fluor: inactive; Texas Red fluor: inactive

What do the screens show for `CC[C@H](CO)NC(=O)[C@@H]1C=C2c3cccc4c3c(cn4C)C[C@@H]2N(C)C1`?
Rhodamine autofl: inactive; A488 autofl: inactive; Fluorescein fluor: 1.5e-08M*; A647 fluor: 1.8e-09; Resorufin fluor: inactive; Texas Red fluor: inactive

Results for CC1=NCCc2c1[nH]c1cc(O)ccc21 ?
Rhodamine autofl: inconclusive; A488 autofl: 4.5e-07M*!; Fluorescein fluor: 2.1e-07M*; A647 fluor: 1.3e-08; Resorufin fluor: inactive; Texas Red fluor: inactive

Results for CN1CCN(c2ccc([N+](=O)[O-])c3[nH]o[n+](=O)c23)CC1 ?
Rhodamine autofl: inconclusive; A488 autofl: inconclusive; Fluorescein fluor: 1.3e-07M*; A647 fluor: 4.7e-08; Resorufin fluor: inactive; Texas Red fluor: inactive

Results for CCN(CC)C(=O)N[C@H]1C=C2c3cccc4[nH]cc(c34)C[C@@H]2N(C)C1 ?
Rhodamine autofl: inactive; A488 autofl: inconclusive; Fluorescein fluor: 5e-08M*; A647 fluor: 2.3e-09; Resorufin fluor: inactive; Texas Red fluor: inconclusive

What do the screens show for `C/C=C(\C)C(=O)O[C@@H]1C(C)=C2[C@H]([C@@H]1OC(=O)CCCCCCC)[C@@](C)(OC(C)=O)C[C@@H](OC(=O)CCC)[C@@]1(O)[C@H]2OC(=O)[C@]1(C)O`?
Rhodamine autofl: inactive; A488 autofl: inactive; Fluorescein fluor: inactive; A647 fluor: 1e-09; Resorufin fluor: inactive; Texas Red fluor: inactive

Results for CC[C@H](CO)NC(=O)[C@@H]1C=C2c3cccc4[nH]cc(c34)C[C@@H]2N(C)C1 ?
Rhodamine autofl: inactive; A488 autofl: inactive; Fluorescein fluor: 2.7e-08M*; A647 fluor: 1.8e-08; Resorufin fluor: inactive; Texas Red fluor: inactive

What do the screens show for `CN[C@H]1[C@H]2[C@H]3CCN2C[C@@H]1O3`?
Rhodamine autofl: inactive; A488 autofl: inactive; Fluorescein fluor: inconclusive; A647 fluor: 8.9e-09; Resorufin fluor: inactive; Texas Red fluor: inactive

Source: PubChem BioAssay (National Center for Advancing Translational Sciences (NCATS))
